Test results: PubChem BioAssay (NCI)
Values joined by “and” are separate entries in the source; they are usually repeats but may differ in a detail not shown here. Equal values may be shown once. This is part of a sample that, as a whole, favours compounds with a hit. Of some 79,000 tested, about 15% had one in any assay. Values without a mark were called inactive. Active and inactive are the calls of the source. Cut-off read from the data, not from the text of the source: active = growth inhibition above about 70%; inactive = the rest. Where a SMILES comes first, the peptide text is derived from it. The star is where a group is joined. Boc = CC(C)(C)OC(=O)*; Bn = c1ccc(C*)cc1

How the values were obtained:
[1] = NCI Yeast Anticancer Drug Screen. Data for the rad50 strain (AID 155);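 note: 0% = growth of vehicle-only cultures of the same strain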; conditions: S. cerevisiae rad50 strain growth inhibition, stronger effect = higher value
Method in brief: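 Yeast carrying a defined DNA repair defect were exposed to test compounds, and growth was compared with vehicle-treated controls to give percent inhibition.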

[2] = NCI Yeast Anticancer Drug Screen. Data for the mec2-1 strain (AID 157); conditions: S. cerevisiae mec2-1 strain, stronger effect = higher value
Method in brief: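 Vehicle-treated cultures served as reference for growth inhibition of compound-exposed mec2-1 yeast.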

[3] = NCI Yeast Anticancer Drug Screen. Data for the sgs1 mgt1 strain (AID 161);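 note: 0% = growth of cultures given vehicle only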; conditions: S. cerevisiae sgs1 mgt1 strain, stronger effect = higher value
Method in brief: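 Mutant yeast exposed to compound; growth scored against vehicle-only wells.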

[4] = NCI Yeast Anticancer Drug Screen. Data for the cln2 rad14 strain (AID 165);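 note: 0% = growth equal to vehicle treated cultures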; conditions: S. cerevisiae cln2 rad14 strain, stronger effect = higher value
Method in brief: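 Each compound was tested on cln2 rad14 yeast. Inhibition of growth was calculated against vehicle-exposed controls.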

[5] = NCI Yeast Anticancer Drug Screen. Data for the bub3 strain (AID 167); conditions: S. cerevisiae bub3 mutant strain, stronger effect = higher value
Method in brief: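 Compounds were applied to a genetically altered yeast strain carrying a cell-cycle control defect. Growth inhibition was scored against vehicle-treated controls.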

[6] = NCI Yeast Anticancer Drug Screen. Data for the mlh1 rad18 strain (AID 175); conditions: S. cerevisiae mlh1 rad18 strain growth inhibition, stronger effect = higher value
Method in brief: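 Vehicle-treated cultures served as the reference for growth inhibition in a yeast strain carrying DNA damage repair alterations exposed to each compound.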

[7] = at 5.0 µM (retest, dose inferred, filed as 0.5)
[8] = at 50.0 µM (retest, dose inferred, filed as 5.0)

Compound	growth inhibition [1, 7]	growth inhibition [1, 8]	growth inhibition [2, 7]	growth inhibition [2, 8]	growth inhibition [3, 7]	growth inhibition [3, 8]	growth inhibition [4, 7]	growth inhibition [4, 8]	growth inhibition [5, 7]	growth inhibition [5, 8]	growth inhibition [6, 7]	growth inhibition [6, 8]	growth inhibition ([1]; at 50.0 µM)	growth inhibition ([2]; at 50.0 µM)	growth inhibition ([3]; at 50.0 µM)	growth inhibition ([4]; at 50.0 µM)	growth inhibition ([5]; at 50.0 µM)	growth inhibition ([6]; at 50.0 µM)
Oc1ccc(/C=C/c2ccc(Cl)cc2)cc1	-26%	97% (active)	5%	98% (active)	4%	97% (active)	7%	97% (active)	10%	98% (active)	13%	96% (active)						
C1OC2COCOC2C2OCOCC2O1 (stereo not given)													-22.8% and -3%	-17.2% and -9.95%	-17.4% and -7.85%	-33.5% and -14.5%	-13.3% and 0.85%	-4.45% and -4.65%
O=C1c2ccccc2-c2ccc(O)cc21	58%	95% (active)	17%	84% (active)	28%	93% (active)	10%	69%	10%	87% (active)	-11%	90% (active)						
CCC(C)(CC)c1ccc(O)cc1	14%	78% (active)	-1%	45%	-3%	77% (active)	-2%	23%	0%	44%	33%	76% (active)						
CN(C)c1ccc(SC#N)cc1	-4%	92% (active)	2%	85% (active)	-2%	86% (active)	3%	51%	16%	95% (active)	-20%	87% (active)						
CC(=O)c1ccc2c(c1)sc1cc(C(C)=O)ccc12	30%	98% (active)	15%	98% (active)	8%	99% (active)	9%	97% (active)	15%	99% (active)	23%	98% (active)						
O=c1[nH][nH]c(=O)c2ccccc12													7.4% and 8.6%	-24.6% and -7.45%	-23.8% and -6.7%	-1.3% and -12.8%	-10.3% and -0.95%	2.75% and 25.1%
Cc1ccc(-c2c(C#N)c(-c3ccc(C)cc3)n(NS(=O)(=O)c3ccccc3)c(=O)c2C#N)cc1	30%	84% (active)	38%	94% (active)	29%	94% (active)	53%	93% (active)	52%	95% (active)	33%	85% (active)						
CCSC(=O)c1ccc([N+](=O)[O-])o1	20%	99% (active)	6%	100% (active)	31%	100% (active)	9%	99% (active)	13%	100% (active)	-9%	99% (active)						
C/C(=N\Nc1ccc(Cl)cc1)C(=O)O	17%	97% (active)	-2%	98% (active)	14%	99% (active)	8%	98% (active)	29%	99% (active)	-29%	96% (active)						
CC(=O)O[C@H]1C(=O)[C@@]2(C)C(C(OC(=O)c3ccccc3)[C@]3(O)CC(OC(=O)[C@H](OC(=O)CCC(=O)O)C(NC(=O)c4ccccc4)c4ccccc4)C(C)=C1C3(C)C)C1(OC(C)=O)COC1C[C@@H]2O (stereo not given in full)													12.9% and 26.6%	10.1% and 18.2%	-19.2% and -19.7%	-15.8% and -13.2%	-6.95% and -15.3%	
CCOC(=O)C(NC(C)=O)C(=O)c1ccccc1 (stereo not given)	-3%	6%	-3%	-4%	0%	-1%	11%	-4%	2%	-1%	-35%	-6%						
CSC(SC)=C(C#N)C(=O)Nc1cccc(Cl)c1	78% (active)	97% (active)	62%	99% (active)	65%	99% (active)	39%	98% (active)	65%	99% (active)	56%	97% (active)						
CC(C)(C)C(=O)CC(c1ccccc1)c1ccccc1	11%	20%	-1%	3%	5%	30%	12%	0%	10%	22%	-13%	9%						
CNC(=O)C(CC(C)C)NC(=O)C(C)NC(=O)C(Cc1ccc(OCc2ccccc2)cc1)NC(=O)C(COCc1ccccc1)NC(=O)OC(C)(C)C (stereo not given) (Boc-S(Bn)Y(Bn)AL-NHMe; configuration not given here)													-7.2% and -29.6%	-17.5% and -21.1%	-20.1% and -17%	17.1% and 6.9%	25% and -1.35%	
CC(=O)OCC1OC(n2c(=S)n(-c3ccc(C)cc3)c(=O)c3ccccc32)C(OC(C)=O)C(OC(C)=O)C1OC(C)=O (stereo not given)													2.2% and 32%	6.1% and 18.4%	-11.1% and 15.9%	21% and 21.2%	-6.65% and 14.7%	-9.4% and 4.9%
